Assay results from PubChem BioAssay (EPA / NIEHS).
Results filed as inconclusive are left out. Calls of active or inactive are those of the source. How the source made its calls: active means hit-call score of the fitted dose curve at least 0.9, where 1 is the maximum; inconclusive means response in the unintended direction; inactive means score below 0.9.

test: ACEA_ER_AUC_viability: ACEA Biosciences xCELLigence Real-Time Cell Analysis on Estrogen Receptor Agonism for Viability (AID 2283782);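 further: continuous compound exposure with impedance area under curve over 80 h; hit means loss of impedance signal meaning reduced cell growth or viability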
Method in brief: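 T-47D human breast cells in phenol red-free RPMI1640 with 10% charcoal-stripped FBS were dosed with an 8-point 1:4 dilution series from 100 uM top final concentration, in duplicate. Impedance-based growth was followed for 80 h; AUC analysed versus DMSO.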

For `c1ccc2c(c1)-c1ccc3ccc4cccc5cc-2c1c3c45`, which outcome is on record?
Its outcome is “inactive”.

For `CCCCCCCCCCCCCC(=O)OCC`, which AC50 is on record?
Its AC50 is 50 µM (active).

For `CC1=CC(=O)[C@H]2C[C@@H]1C2(C)C`, which AC50 is on record?
Its AC50 is 31 µM (active).

With `N[C@@H](CCC(=O)O)C(=O)O` as the molecule, how does the outcome read?
The outcome was “inactive”.

For `CCOC(=O)CC1(C)OCC(C)O1` (centres undefined), which outcome is on record?
Its outcome is “inactive”.

With `O=[N+]([O-])c1cc(N(CCO)CCO)ccc1NCCO` as the molecule, how does the outcome read?
The outcome was “inactive”.

Which outcome does the source give for `Cc1ccccc1S` here?
Its outcome is “inactive”.

With `CC1(C)CC(=O)CC(C)(C)N1` as the molecule, how does the outcome read?
The outcome was “inactive”.

For `CC/C=C\CCOC(C)OCC` (centres undefined), which outcome is on record?
Its outcome is “inactive”.
